Source: PubChem BioAssay (Tox21)
Values without a mark were called inactive. Records with an inconclusive call do not appear. Where a call stands in place of a potency, no number is given. Calls of active or inactive are those of the source. Unless noted, calls follow the shape of the dose curve; as a rule, active = well fitted curve in the direction sought with a large enough effect in the repeat runs; inconclusive = weak or mixed curves; inactive = no such curve, though single readings can be large; an effect the other way counts as inactive or inconclusive.

Columns and labels:
[1] = qHTS assay to identify small molecule agonists of the sonic hedgehog signaling (Shh) pathway (AID 1259368; calls by dose curve;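 also: NIH/3T3-derived 3T3Gli1-Luc cells carrying a stable Gli1-driven firefly luciferase reporter; series mostly up to about 92 µM; nearly all actives have a fitted effect of over 15% in size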)
How it was run: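 A Gli1 transcriptional response element controlled firefly luciferase in 3T3Gli1-Luc cells. Compounds and a positive control were added 4 hr after plating, and cells were incubated a further 24 hr at 37 C before luminescence detection.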

[2] = qHTS assay to identify small molecule antagonists of the sonic hedgehog signaling (Shh) pathway (AID 1259369; calls by dose curve; also: nearly all actives have a fitted effect of over 45% in size; also: potency is read from the fitted curve at half-maximal effect)
How it was run: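 For antagonist detection, the reporter line received test compounds together with conditioned medium, incubated 24hr at 37 C, 5% CO2, then luminescence was recorded following 30min room-temperature luciferase reagent incubation.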

[3] = qHTS assay to identify small molecule agonists of the androgen receptor (AR) signaling pathway in the presence of an antagonist - cell viability counter screen (AID 1259379);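 also: MDA-kb2 human breast cancer cells carrying an MMTV luciferase reporter; series mostly up to about 92 µM; nearly all actives have a fitted effect of over 25% in size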
How it was run: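 Seed MDA-kb2 at 3,000 cells/well; incubate 5 hr, 37C, 0% CO2. Add nilutamide to 3.0uM final, then pin compounds at 15 concentrations. Incubate 16 hr. Add CellTiter-Fluor at 15 hr, read fluorescence after 1 hr.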

[4] = qHTS assay to identify small molecule agonists of the estrogen receptor beta (ER-beta) signaling pathway - cell viability counter screen (AID 1259380); also: nearly all actives have a fitted effect of over 30% in size; also: potency is read from the fitted curve at half-maximal effect
How it was run: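 CellTiter-Glo read, 30 min RT, same wells as bla assay; cells ER-beta-UAS-bla HEK293T; 16 hr compound, 37C; medium 2% charcoal-stripped FBS.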

[5] = qHTS assay to identify small molecule antagonists of the estrogen receptor beta (ER-beta) signaling pathway - cell viability counter screen (AID 1259382);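 also: HEK293T cells carrying ER-beta-UAS-bla reporter stimulated with estradiol; series mostly up to about 92 µM; nearly all actives have a fitted effect of over 55% in size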
How it was run: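 In this multiplexed counter screen, cells were seeded at 2,000 per well in medium with 2% charcoal-stripped FBS and incubated 6 hr before compound and 1nM final E2 were added. Sixteen hours later, ATP-based luminescence reported viability.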

[6] = target: Estrogen receptor (Homo sapiens) (UniProt P03372); experiment: qHTS assay to identify small molecule agonists of the estrogen receptor alpha (ER-alpha) signaling pathway in the presence of an antagonist (AID 1259383; calls by dose curve; also: top concentration of the series differs between compounds; nearly all actives have a fitted effect of over 15% in size)
Chain of Estrogen receptor (Homo sapiens) (P03372 whole entry, looked up): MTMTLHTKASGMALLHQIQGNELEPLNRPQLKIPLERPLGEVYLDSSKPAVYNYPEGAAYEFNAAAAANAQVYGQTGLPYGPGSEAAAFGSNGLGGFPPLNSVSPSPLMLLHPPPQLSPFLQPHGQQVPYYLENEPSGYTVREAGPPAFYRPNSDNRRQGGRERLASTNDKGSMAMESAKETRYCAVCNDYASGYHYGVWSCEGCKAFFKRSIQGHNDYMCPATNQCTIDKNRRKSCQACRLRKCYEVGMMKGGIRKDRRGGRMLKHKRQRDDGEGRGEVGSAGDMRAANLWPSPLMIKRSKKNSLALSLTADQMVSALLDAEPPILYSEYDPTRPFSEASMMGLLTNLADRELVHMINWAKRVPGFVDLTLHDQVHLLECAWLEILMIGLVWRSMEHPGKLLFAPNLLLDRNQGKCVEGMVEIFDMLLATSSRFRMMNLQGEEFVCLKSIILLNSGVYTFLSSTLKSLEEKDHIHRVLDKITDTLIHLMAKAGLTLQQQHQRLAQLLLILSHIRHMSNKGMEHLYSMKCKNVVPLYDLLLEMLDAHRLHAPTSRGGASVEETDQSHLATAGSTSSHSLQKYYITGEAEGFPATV
How it was run: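 Stably transfected VM7Luc4E2 reporter cells, kept 5 days in charcoal-stripped serum, received ICI-182,780 at 10.0nM final before compound addition. Following 22hr incubation at 37C and 5% CO2, luciferase signal was read by luminescence.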

[7] = qHTS assay to identify small molecule agonists of the estrogen receptor alpha (ER-alpha) signaling pathway in the presence of an antagonist - cell viability counter screen (AID 1259386);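 also: series mostly up to about 92 µM; cells exposed to compounds for 22 h at 37 °C before the viability read; nearly all actives have a fitted effect of over 30% in size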
How it was run: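 Viability counter screen using VM7Luc4E2 (full-length ER-alpha, four ERE-luciferase). The cells were treated with compounds alongside ICI-182,780 10.0nM for 22hr, and live-cell protease fluorescence was quantified with CellTiter-Fluor.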

[8] = target: Progesterone receptor (Homo sapiens) (UniProt P06401); experiment: qHTS assay to identify small molecule agonists of the progesterone receptor (PR) signaling pathway (AID 1346784; calls by dose curve; also: nearly all actives have a fitted effect of over 30% in size)
Chain of Progesterone receptor (Homo sapiens) (P06401 whole entry, looked up): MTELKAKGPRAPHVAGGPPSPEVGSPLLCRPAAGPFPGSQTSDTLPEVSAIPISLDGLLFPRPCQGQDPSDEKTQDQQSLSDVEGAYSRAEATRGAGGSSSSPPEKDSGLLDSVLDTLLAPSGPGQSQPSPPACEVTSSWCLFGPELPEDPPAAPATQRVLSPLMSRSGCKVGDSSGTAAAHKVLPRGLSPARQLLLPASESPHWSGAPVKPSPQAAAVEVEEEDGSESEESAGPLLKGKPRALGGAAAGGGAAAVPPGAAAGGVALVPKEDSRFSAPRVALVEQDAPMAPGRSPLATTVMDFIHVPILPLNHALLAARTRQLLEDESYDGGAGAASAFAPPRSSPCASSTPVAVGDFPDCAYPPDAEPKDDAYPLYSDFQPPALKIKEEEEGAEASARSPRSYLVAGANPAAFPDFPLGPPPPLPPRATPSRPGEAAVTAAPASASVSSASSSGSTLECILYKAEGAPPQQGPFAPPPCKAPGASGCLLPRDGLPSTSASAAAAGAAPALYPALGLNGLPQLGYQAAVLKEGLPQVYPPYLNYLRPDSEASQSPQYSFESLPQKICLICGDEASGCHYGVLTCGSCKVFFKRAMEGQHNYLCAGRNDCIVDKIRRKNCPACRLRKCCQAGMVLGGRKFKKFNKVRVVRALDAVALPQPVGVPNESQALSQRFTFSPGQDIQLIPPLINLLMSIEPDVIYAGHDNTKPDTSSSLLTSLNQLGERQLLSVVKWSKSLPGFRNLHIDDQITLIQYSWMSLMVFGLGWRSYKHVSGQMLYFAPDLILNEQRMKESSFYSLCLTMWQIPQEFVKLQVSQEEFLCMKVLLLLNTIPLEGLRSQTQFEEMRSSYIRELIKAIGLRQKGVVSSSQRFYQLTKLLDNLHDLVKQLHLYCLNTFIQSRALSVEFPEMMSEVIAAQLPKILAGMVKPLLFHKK
How it was run: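 Agonist qHTS: compounds pinned onto 3,000 PR-UAS-bla HEK 293T cells per well in charcoal-stripped serum medium, 16hr at 37C, then beta-lactamase activity measured by LiveBLAzer FRET fluorescence after 2 hours at room temperature.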

[9] = target: Progesterone receptor (Homo sapiens) (UniProt P06401); experiment: qHTS assay to identify small molecule antagonists of the progesterone receptor (PR) signaling pathway (AID 1346795; active = well fitted inhibition curve with a large enough effect in the signal ratio in the repeat runs, not every such curve was filed as active; the % refers to the signal ratio)
How it was run: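 Antagonist mode with agonist R5020 at 1 nM final and 16 hr incubation at 37C. Reporter was beta-lactamase driven by UAS in HEK293T (PR-UAS-bla), 2% charcoal-stripped serum; signal from LiveBLAzer FRET substrate, 2 hr at room temperature.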

[10] = qHTS assay to identify small molecule antagonists of the progesterone receptor (PR) signaling pathway - cell viability counter screen (AID 1346798); also: series mostly up to about 92 µM; nearly all actives have a fitted effect of over 50% in size
How it was run: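 Cytotoxicity read as CellTiter-Glo luminescence (30 min, room temperature) in the same wells as the beta-lactamase readout. HEK293T PR-UAS-bla cells in charcoal-stripped 2% FBS received compound and R5020, then 16 h at 37C, 5% CO2.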

[11] = qHTS assay to identify small molecule agonists of the progesterone receptor (PR) signaling pathway - cell viability counter screen (AID 1346799; calls by dose curve; also: nearly all actives have a fitted effect of over 45% in size; also: potency is read from the fitted curve at half-maximal effect)
How it was run: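 Cytotoxicity measured by CellTiter-Glo luminescence (30 min, RT) in the same wells as the PR beta-lactamase agonist read. Those HEK293T cells had 16 h compound treatment at 37 C in 2% charcoal-stripped FBS medium.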

[12] = qHTS assay to identify small molecule antagonists of the TGF-beta/Smad signaling pathway - cell viability counter screen (AID 1346824); also: nearly all actives have a fitted effect of over 50% in size
How it was run: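 SBE-bla HEK 293T cells were plated overnight at 37 C, then given compounds in DMSO plus TGF-beta1 (added as 0.25 ng/mL solution) for 5 hr. After the bla read, CellTiter-Glo was added to the same wells and luminescence read after 30 min at room temperature.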

[13] = qHTS assay to identify small molecule agonists of the TGF-beta/Smad signaling pathway (AID 1346859; active = well fitted activation curve with a large enough effect in the signal ratio in the repeat runs, not every such curve was filed as active; the % refers to the signal ratio; also: series mostly up to about 77 µM)
How it was run: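 Fluorescence (ex 405 nm; em 460 and 530 nm) was read 2 h after LiveBLAzer FRET substrate at RT. The preceding compound treatment of overnight-plated SBE-bla HEK293T cells lasted 5 h at 37 C.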

[14] = qHTS assay to identify small molecule agonists or antagonists of the thyroid stimulating hormone receptor (TSHR) signaling pathway - wild type cell line counter screen (AID 1259384; calls by dose curve)
How it was run: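 Wild-type HEK293 cells were plated 18 h at 37 C/5% CO2, pin-dosed with compound plus Ro20-1724 medium, held 30 min at room temperature, then given cAMP-d2 and anti-cAMP-cryptate; fluorescence was read after 1 h. Fifteen concentrations, triplicate.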

[15] = qHTS assay to identify small molecule agonists of the TGF-beta/Smad signaling pathway - cell viability counter screen (AID 1346829); also: top concentration of the series differs between compounds; nearly all actives have a fitted effect of over 45% in size
How it was run: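 Cytotoxicity counter screen: CellTiter-Glo luminescence (30 min, room temperature) measured in the SBE-bla HEK 293T reporter wells after 5 hr compound treatment at 37 C and the 2 hr substrate step.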

[16] = target: Thyrotropin-releasing hormone receptor (Homo sapiens) (UniProt P34981); experiment: qHTS assay to identify small molecule antagonists of the thyrotropin-releasing hormone receptor (TRHR) signaling pathway (AID 1346877; active = well fitted inhibition curve with a large enough effect in the repeat runs, not every such curve was filed as active; also: series mostly up to about 51 µM)
Chain of Thyrotropin-releasing hormone receptor (Homo sapiens) (P34981 whole entry, looked up): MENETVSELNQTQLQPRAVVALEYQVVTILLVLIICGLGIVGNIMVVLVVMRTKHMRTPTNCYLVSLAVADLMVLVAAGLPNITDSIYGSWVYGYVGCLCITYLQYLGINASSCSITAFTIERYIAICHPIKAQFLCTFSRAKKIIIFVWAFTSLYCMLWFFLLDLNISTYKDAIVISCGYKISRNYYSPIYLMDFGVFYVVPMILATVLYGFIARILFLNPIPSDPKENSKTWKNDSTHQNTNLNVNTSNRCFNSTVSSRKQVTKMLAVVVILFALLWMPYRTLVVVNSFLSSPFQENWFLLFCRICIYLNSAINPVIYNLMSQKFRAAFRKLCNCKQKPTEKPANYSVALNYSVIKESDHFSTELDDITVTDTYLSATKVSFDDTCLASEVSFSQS
How it was run: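 Following an 18 h incubation at 37 °C and a 2 h calcium dye load, TRHR-HEK293 cells were exposed to compound (5 min, room temperature) and challenged with TRH, 1 nM final.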

[17] = target: Thyrotropin receptor (Homo sapiens) (UniProt P16473); experiment: qHTS assay to identify small molecule antagonists of the thyroid stimulating hormone receptor (TSHR) signaling pathway (AID 1259385; calls by dose curve; also: nearly all actives have a fitted effect of over 20% in size)
Chain of Thyrotropin receptor (Homo sapiens) (P16473 whole entry, looked up): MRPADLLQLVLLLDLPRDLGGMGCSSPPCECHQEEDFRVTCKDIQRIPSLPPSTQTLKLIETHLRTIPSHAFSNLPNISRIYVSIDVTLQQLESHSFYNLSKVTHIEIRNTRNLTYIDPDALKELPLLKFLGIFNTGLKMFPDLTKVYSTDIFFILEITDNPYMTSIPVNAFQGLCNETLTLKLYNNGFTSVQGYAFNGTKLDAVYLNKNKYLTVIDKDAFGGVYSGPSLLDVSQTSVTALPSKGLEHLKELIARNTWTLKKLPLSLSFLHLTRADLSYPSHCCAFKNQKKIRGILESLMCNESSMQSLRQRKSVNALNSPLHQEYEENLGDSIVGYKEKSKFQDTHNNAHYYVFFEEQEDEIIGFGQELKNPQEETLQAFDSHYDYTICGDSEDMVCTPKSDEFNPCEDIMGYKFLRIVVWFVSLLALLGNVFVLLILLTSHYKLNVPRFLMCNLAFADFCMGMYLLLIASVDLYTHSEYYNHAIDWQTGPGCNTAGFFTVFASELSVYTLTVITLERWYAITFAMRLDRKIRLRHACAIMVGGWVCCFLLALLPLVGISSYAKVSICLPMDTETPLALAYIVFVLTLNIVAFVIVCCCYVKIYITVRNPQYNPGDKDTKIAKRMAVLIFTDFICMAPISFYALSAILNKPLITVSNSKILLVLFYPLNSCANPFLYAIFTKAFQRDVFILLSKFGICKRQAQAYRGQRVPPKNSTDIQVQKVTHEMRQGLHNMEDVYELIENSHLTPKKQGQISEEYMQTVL
How it was run: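 TSHR-HEK293 cells were plated and held 18 h at 37C/5% CO2, then given compound plus Ro20-1724 and stimulated with TSH at 1.5 ng/mL final. After 30 min at room temperature, cAMP was detected with cAMP-d2/anti-cAMP-cryptate (1 h) by fluorescence.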

[18] = target: Androgen receptor (Homo sapiens) (UniProt P10275); experiment: qHTS assay to identify small molecule agonists of the androgen receptor (AR) signaling pathway in the presence of an antagonist (AID 1259381; calls by dose curve; also: nearly all actives have a fitted effect of over 15% in size)
Chain of Androgen receptor (Homo sapiens) (P10275 whole entry, looked up): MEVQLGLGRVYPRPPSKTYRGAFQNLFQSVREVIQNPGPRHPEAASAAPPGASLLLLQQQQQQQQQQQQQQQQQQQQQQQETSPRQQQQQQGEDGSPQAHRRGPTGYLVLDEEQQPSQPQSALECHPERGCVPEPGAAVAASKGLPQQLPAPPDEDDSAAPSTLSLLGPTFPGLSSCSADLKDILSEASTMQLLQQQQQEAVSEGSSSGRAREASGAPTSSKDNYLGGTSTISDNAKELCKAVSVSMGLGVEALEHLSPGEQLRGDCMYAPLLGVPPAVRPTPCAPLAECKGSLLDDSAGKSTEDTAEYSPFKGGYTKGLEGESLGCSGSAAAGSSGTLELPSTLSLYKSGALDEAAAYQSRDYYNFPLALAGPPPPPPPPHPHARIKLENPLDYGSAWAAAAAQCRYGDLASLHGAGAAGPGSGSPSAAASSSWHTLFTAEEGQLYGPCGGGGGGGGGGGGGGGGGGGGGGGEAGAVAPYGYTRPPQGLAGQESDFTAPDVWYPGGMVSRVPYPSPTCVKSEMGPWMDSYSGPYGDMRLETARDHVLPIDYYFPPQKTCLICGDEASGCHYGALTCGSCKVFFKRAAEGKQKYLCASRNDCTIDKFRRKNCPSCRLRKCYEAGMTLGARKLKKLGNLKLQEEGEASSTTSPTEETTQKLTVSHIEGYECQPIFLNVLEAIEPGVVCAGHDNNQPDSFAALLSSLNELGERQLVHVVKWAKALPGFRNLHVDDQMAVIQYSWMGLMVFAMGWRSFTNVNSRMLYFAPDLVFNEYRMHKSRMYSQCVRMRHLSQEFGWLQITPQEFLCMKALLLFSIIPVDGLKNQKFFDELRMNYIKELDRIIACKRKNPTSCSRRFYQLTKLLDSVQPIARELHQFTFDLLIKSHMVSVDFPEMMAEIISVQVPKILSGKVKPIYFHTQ
How it was run: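 Test compounds at 15 concentrations were incubated for 16hr with MDA-kb2 reporter cells in presence of 3.0uM nilutamide (final). Signal: ONE-Glo luciferase luminescence.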

CC(C)C1=CC2=CC[C@@H]3[C@](C)(CCC[C@@]3(C)C(=O)O)[C@H]2CC1
Potency [1]: inactive | Potency [2]: inactive | Potency [3]: inactive | Potency [4]: 30.6 µM (active) | outcome [5]: inactive | Potency [6]: inactive | Potency [7]: inactive | Potency [8]: inactive | Potency [9]: inactive | Potency [10]: inactive | Potency [11]: inactive | outcome [12]: inactive | outcome [13]: inactive

CCCOCCC
Potency [1]: inactive | Potency [2]: inactive | Potency [3]: inactive | Potency [4]: inactive | outcome [5]: inactive | Potency [6]: inactive | outcome [14]: inactive | Potency [7]: inactive | Potency [8]: inactive | Potency [9]: inactive | Potency [10]: inactive | outcome [12]: inactive | outcome [15]: inactive | outcome [13]: inactive | outcome [16]: inactive

CCCCCCCCCCCCOCCOS(=O)(=O)O
Potency [1]: inactive | Potency [2]: inactive | Potency [3]: inactive | Potency [4]: 48.6 µM (active) | Potency [6]: inactive | outcome [14]: inactive | Potency [7]: inactive | Potency [8]: inactive | Potency [10]: inactive | Potency [11]: 27.3 µM (active) | outcome [12]: inactive | outcome [15]: inactive | outcome [13]: inactive

Cc1ccccc1C(=O)Nc1ccc(C(=O)N2CCCC(O)c3cc(Cl)ccc32)c(C)c1 (stereo not drawn)
Potency [1]: inactive | Potency [2]: inactive | Potency [3]: inactive | Potency [4]: 23.7 µM (active) | outcome [5]: inactive | Potency [7]: inactive | Potency [8]: inactive | Potency [10]: inactive | outcome [12]: inactive | outcome [15]: inactive | outcome [13]: inactive | outcome [16]: inactive

CCCCN1C[C@H](O)[C@@H](O)[C@H](O)[C@H]1CO
Potency [1]: inactive | Potency [2]: inactive | Potency [3]: inactive | Potency [4]: inactive | outcome [5]: inactive | Potency [6]: inactive | outcome [14]: inactive | Potency [17]: inactive | Potency [7]: inactive | Potency [8]: inactive | Potency [9]: inactive | Potency [10]: inactive | Potency [11]: inactive | outcome [12]: inactive | outcome [15]: inactive | outcome [13]: inactive | outcome [16]: inactive

CCNCCO
Potency [1]: inactive | Potency [2]: inactive | Potency [3]: inactive | Potency [4]: inactive | outcome [5]: inactive | outcome [14]: inactive | Potency [17]: inactive | Potency [7]: inactive | Potency [8]: inactive | Potency [9]: inactive | Potency [10]: inactive | Potency [11]: inactive | outcome [12]: inactive | outcome [15]: inactive | outcome [13]: inactive

NCCCN1CCN(CCCN)CC1
Potency [1]: inactive | Potency [2]: inactive | Potency [4]: inactive | Potency [18]: inactive | outcome [5]: inactive | Potency [6]: inactive | outcome [14]: inactive | Potency [17]: inactive | Potency [7]: inactive | Potency [8]: inactive | Potency [9]: inactive | Potency [11]: inactive | outcome [12]: inactive | outcome [13]: inactive | outcome [16]: inactive

CC(C)OC(C)C
Potency [1]: inactive | Potency [2]: inactive | Potency [3]: inactive | outcome [5]: inactive | Potency [6]: inactive | outcome [14]: inactive | Potency [7]: inactive | Potency [8]: inactive | Potency [9]: inactive | Potency [10]: inactive | Potency [11]: inactive | outcome [12]: inactive | outcome [15]: inactive | outcome [13]: inactive

COC(=O)c1ccc2cc(C(=O)OC)ccc2c1
activity change [1]: 6.39% [at 18.9 µM, stronger effect = higher value] | Potency [2]: 9.93 µM (active) | activity change, negative = cytotoxicity [4]: 0.723% [at 19 µM] | activity change, negative = cytotoxicity [5]: -4.09% [at 19 µM] | activation [6]: 0.0917% [at 19 µM] | cAMP activity change [14]: 3.63% [at 18.9 µM] | activity change, negative = inhibition [17]: -1.02% [at 19 µM] | activation [8]: 2.44% [at 19 µM] | activity change, negative = inhibition [9]: -25.1% [at 18.9 µM] | Potency [10]: inactive | activity change, negative = cytotoxicity [11]: -2.9% [at 19 µM] | viability change, negative = cytotoxic [12]: 0.743% [at 15.8 µM] | activity change, negative = cytotoxicity [15]: 8.9% [at 15.8 µM] | activation [13]: 0.192% [at 15.8 µM]
